Screening results deposited in PubChem BioAssay by National Center for Advancing Translational Sciences (NCATS).
ELG1 DNA repair – ELG1-dependent DNA repair inhibition; Potency, µM (doses to about 46.1 µM), hits mostly inhibitors; HEK293T ELG1-luciferase reporter, luminescence, 16 h; DNA damage induced by 5-fluorouridine; hit rate 2.3% among 330,000; AID 504467; note: nearly all actives have a fitted effect of over 55% in size
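In this reporter screen, reduction of luminescence relative to DMSO vehicle indicated activity. Compounds and 5-fluorouridine were added together to 2,000 cells per well, incubated for 16 hr at 37 °C, then developed with ONE-Glo.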
TDP1 cell CPT – DT40-hTDP1 cell growth loss with CPT | chicken DT40 Tdp1-/-;hTDP1 cells + 20 nM CPT, ATP luminescence, 48 h | Potency, µM (highest dose often 46.2 µM), hits mostly inhibitors | AID 686979 | hit rate 12% among 420,000; note: nearly all actives have a fitted effect of over 55% in size
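Chicken DT40 Tdp1-/- cells complemented with human TDP1, 400 cells/well, exposed to compounds plus 20 nM camptothecin for at least 48 h at 37 C; viability read as ATP content by CellTiter-Glo luminescence.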
HT1080NT lethal – kills 2HG-producing HT-1080-NT fibrosarcoma cells. HT-1080-NT fibrosarcoma viability, CellTiter-Glo ATP luminescence, 48 h. Potency, µM (highest dose often 46.1 µM), actives largely listed as cytotoxic. hit rate 1.6% among 360,000. AID 686970;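 note: NT is the 2HG producing partner of a matched IDH1 knockdown line; nearly all actives have a fitted effect of over 55% in size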
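HT-1080-NT fibrosarcoma cells (2HG-overproducing), 750 cells/well in RPMI with 5% FBS, dosed after 2 h and incubated 48 h at 37C. CellTiter-Glo luminescence normalized to DMSO and no-cell wells; concentration-response curves fitted and classed.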
TDP1 cell noCPT – qHTS for Inhibitors of human tyrosyl-DNA phosphodiesterase 1 (TDP1): qHTS in cells in absence of CPT; hit rate 15% among 420,000; DT40 Tdp1-/- hTDP1 cells, no CPT, ATP luminescence, 48 h; AID 686978, 2013; Potency, µM (series often up to 46.2 µM), actives largely listed as inhibitors; note: nearly all actives have a fitted effect of over 55% in size
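No-CPT arm: Tdp1-/-;hTDP1 DT40 cells (400/well) plus compounds, incubated ≥48 hr at 37 °C. Readout CellTiter-Glo luminescence.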
IL-1B inflam inh – blocks inflammasome-driven IL-1 beta release | THP-1 LPS/ATP IL-1B secretion, AlphaLISA, 16 h; hits give low values | activity change, % at 57.5 µM | hit rate 4.7% among 360,000 | AID 743279; in the data active = activity change below about -50%; inconclusive = mostly about -30% to -49%
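THP-1 cells pretreated 1 hr with compounds (up to 57.5 uM final), then stimulated with LPS (250 ng/mL final) plus ATP (1.25 mM final); secreted IL-1B measured by AlphaLISA after 16 hr, decreased signal indicating inhibition.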
HT1080 IDH1KD tx – HT-1080 IDH1 knockdown cell toxicity (counter line); hit rate 2% among 360,000; AID 686971; Potency, µM (titrated, usually from 46.1 µM), usual class: cytotoxic; HT-1080 IDH1 knockdown viability, ATP luminescence, 48 h
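HT-1080-IDH1KD cells (IDH1 knocked down), 750/well in RPMI with 5% FBS, treated with compound 48 h at 37 degrees C. Viability by CellTiter-Glo luminescence, normalised to DMSO and no-cell wells; concentration-response curves classed.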
Each line names hits and unclear results; the compound was inactive in the other large screens. The list is not random: actives were taken first. Their share in the collection is about 19%. Unless noted, calls come from the whole dose curve; as a rule, active = well fitted curve in the direction sought with a large enough effect; inconclusive = small, poorly fitted or top-dose-only effect, or another doubt; inactive = no such curve, though single readings can be large; an effect the other way counts as inactive or inconclusive.

CC(=O)NC(NC(=S)Nc1cccc(Br)c1)C(Cl)(Cl)Cl (stereo not given)	ELG1 DNA repair inconclusive, TDP1 cell CPT inconclusive, TDP1 cell noCPT inconclusive, IL-1B inflam inh -60, HT1080 IDH1KD tx inconclusive
O=C(CN1CCCC1)Nc1nc(-c2ccc(Cl)cc2)cs1	TDP1 cell CPT 26µM, TDP1 cell noCPT 16µM (no result: ELG1 DNA repair)
COc1cccc([C@@H]2CC=C(C(=O)O)[C@H](c3ccc(Br)cc3)N2S(=O)(=O)c2ccc(C)cc2)c1	none
COc1ccc(-n2nc(N)c(C(N)=O)n2)cc1	ELG1 DNA repair inconclusive, TDP1 cell CPT inconclusive, TDP1 cell noCPT inconclusive, IL-1B inflam inh inconclusive
Cc1sc2ncnc(NCCc3ccc(S(N)(=O)=O)cc3)c2c1C	ELG1 DNA repair 18.4µM, TDP1 cell CPT 2.91µM, TDP1 cell noCPT 1.46µM, HT1080 IDH1KD tx inconclusive
CCOc1ccc(-n2c(SCC(=O)Nc3cc(C)on3)nnc2-c2c[nH]c3ccccc23)cc1	none
CCc1ccc(C(=O)NNC(=S)Nc2ccc(S(N)(=O)=O)cc2)s1	none
CCOc1ccccc1-n1c(SCC(=O)Nc2ccc(CC)cc2)nc2n[nH]c(C)c2c1=N	TDP1 cell CPT 11.6µM, TDP1 cell noCPT 13µM, HT1080 IDH1KD tx inconclusive
Cc1c(C(=O)O)oc2ccc(S(=O)(=O)NCCC3=CCCCC3)cc12	none
CCCCNC(=O)[C@@](CC)(ONc1ccccc1C(F)(F)F)c1cccc2ccccc12	TDP1 cell CPT 14.6µM, TDP1 cell noCPT inconclusive, IL-1B inflam inh inconclusive
O=C(NC1CCCC1)C(c1ccccc1)N(Cc1ccccc1)C(=O)c1csnn1 (stereo not given)	none
Cn1ncc2c(Nc3ccc(Cl)c(Cl)c3)ncnc21	ELG1 DNA repair inconclusive, TDP1 cell CPT inconclusive, TDP1 cell noCPT inconclusive
[O-][n+]1ccccc1SSc1cccc[n+]1[O-]	TDP1 cell CPT 0.11µM, TDP1 cell noCPT 0.12µM (no result: ELG1 DNA repair, HT1080NT lethal, IL-1B inflam inh, HT1080 IDH1KD tx)
CCOCCCNCc1ccc(OC)cc1	none
Cc1cc(C(=O)N2CCCC(C)(C(=O)NS(=O)(=O)C3CC3)C2)nn1C(C)(C)C (stereo not given)	TDP1 cell CPT inconclusive, TDP1 cell noCPT 2.91µM (no result: ELG1 DNA repair)
Cc1ccc2c(Cl)c(C(=O)NCc3cccnc3)sc2c1	none
COc1cccc(CNCCCSc2nnnn2C)c1	none (no result: ELG1 DNA repair, HT1080NT lethal, IL-1B inflam inh, HT1080 IDH1KD tx)
CCOc1ccc(CNC(=S)Nc2ccccc2)cc1Cl	TDP1 cell CPT inconclusive, TDP1 cell noCPT inconclusive, IL-1B inflam inh -79
COc1ccc(NC(=O)c2cc3ccccc3o2)cc1	ELG1 DNA repair inconclusive
OCCN1CCN(CCCN2c3ccccc3C=Cc3ccccc32)CC1	TDP1 cell CPT 8.41µM, TDP1 cell noCPT 5.96µM (no result: ELG1 DNA repair, HT1080NT lethal, IL-1B inflam inh, HT1080 IDH1KD tx)
Cc1c(CCOC(=O)c2ccc([N+](=O)[O-])cc2)sc[n+]1CC(=O)c1ccccc1	TDP1 cell noCPT inconclusive
COCCNC(=S)N=Nc1c(O)[nH]c2c(C)cc(C)cc12	HT1080NT lethal inconclusive
Cn1c(Oc2ccc(F)cc2)c(C=O)c2ccccc21	ELG1 DNA repair inconclusive, TDP1 cell CPT inconclusive, TDP1 cell noCPT inconclusive, IL-1B inflam inh -92.3
COc1ccc(C(C(=O)NC2CCCCC2)N(C(=O)CCl)c2ccc(Cl)cc2)cc1 (stereo not given)	ELG1 DNA repair inconclusive, TDP1 cell CPT 1µM, HT1080NT lethal 2.3µM, IL-1B inflam inh -96, HT1080 IDH1KD tx 1.5µM
COc1cc(-c2cc3nc(NCc4cccc(Cl)c4)ccn3n2)cc(OC)c1OC	TDP1 cell CPT 6.5µM, HT1080NT lethal 16µM, TDP1 cell noCPT 5.2µM, HT1080 IDH1KD tx 9.2µM (no result: ELG1 DNA repair)
COc1ccc(NC(=S)/N=C(\N)Nc2nc(C)c3ccc(C)cc3n2)cc1	ELG1 DNA repair inconclusive, TDP1 cell CPT 18µM, TDP1 cell noCPT inconclusive
